Data on 85 compounds can be found in paper PMC4336329 (PLoS ONE, 2015).

SMILES strings stand for the structures. About 14,000 (4.5%) of roughly 310,000 compounds showed an effect of 50% or more. The effect is printed as a negative number. The full list was thinned out, with strong results kept by preference.
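Further: peak tail current of the secondary pulse compared with the same well before compound.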

human ether-à-go-go-related gene (hERG) potassium channel, sequence (Q12809 whole entry, looked up): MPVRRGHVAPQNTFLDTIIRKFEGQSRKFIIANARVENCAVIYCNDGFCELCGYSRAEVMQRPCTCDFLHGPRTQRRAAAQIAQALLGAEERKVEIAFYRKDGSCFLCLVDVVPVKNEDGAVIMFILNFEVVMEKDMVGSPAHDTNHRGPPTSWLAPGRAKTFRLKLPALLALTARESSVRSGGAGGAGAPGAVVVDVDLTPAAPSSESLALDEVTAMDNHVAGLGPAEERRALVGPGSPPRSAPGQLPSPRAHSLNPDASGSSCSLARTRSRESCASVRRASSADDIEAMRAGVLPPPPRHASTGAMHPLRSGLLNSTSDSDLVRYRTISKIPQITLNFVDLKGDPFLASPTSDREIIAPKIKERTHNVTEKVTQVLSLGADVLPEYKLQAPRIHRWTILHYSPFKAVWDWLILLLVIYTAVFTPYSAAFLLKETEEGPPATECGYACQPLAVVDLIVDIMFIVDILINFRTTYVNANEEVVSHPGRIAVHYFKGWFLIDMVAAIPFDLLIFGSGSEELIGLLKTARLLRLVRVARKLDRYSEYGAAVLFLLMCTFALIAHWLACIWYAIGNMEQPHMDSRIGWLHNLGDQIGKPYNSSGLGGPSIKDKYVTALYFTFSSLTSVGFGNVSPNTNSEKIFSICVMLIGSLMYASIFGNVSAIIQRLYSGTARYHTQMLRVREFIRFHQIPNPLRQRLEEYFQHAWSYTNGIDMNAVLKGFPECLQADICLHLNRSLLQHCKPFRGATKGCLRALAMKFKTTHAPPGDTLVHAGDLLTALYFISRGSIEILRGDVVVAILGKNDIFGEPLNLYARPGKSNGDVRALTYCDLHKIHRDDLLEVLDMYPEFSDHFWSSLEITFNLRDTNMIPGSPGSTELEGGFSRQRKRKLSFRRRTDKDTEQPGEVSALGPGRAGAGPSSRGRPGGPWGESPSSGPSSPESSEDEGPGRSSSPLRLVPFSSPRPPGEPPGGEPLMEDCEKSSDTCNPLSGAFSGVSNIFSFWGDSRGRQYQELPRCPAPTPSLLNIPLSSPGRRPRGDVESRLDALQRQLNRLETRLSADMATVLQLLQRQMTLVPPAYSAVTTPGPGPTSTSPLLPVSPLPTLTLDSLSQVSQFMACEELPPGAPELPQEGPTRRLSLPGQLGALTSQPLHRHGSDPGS

The assay addresses human ether-à-go-go-related gene (hERG) potassium channel (human, UniProt Q12809). Briefly: primary screen, population patch clamp on CHO cells stably expressing hERG; higher = less effect of the substance.
In the case of `CNC(=O)c1cccn1-c1ccsc1C(=O)OC`, the “hERG current change (%, negative = inhibition) at 10uM” value is 7.33%.
For `CS(=O)(=O)Nc1ccc(C(=O)N2CCN(c3ccccc3F)CC2)cc1`, the “hERG current change (%, negative = inhibition) at 10uM” value is reported as -68.1%.
`CCOC(=O)N1CCN(CC(=O)Nc2ccc(F)cc2F)CC1`: the “hERG current change (%, negative = inhibition) at 10uM” value is -28.6%.
The figure for `CCc1cccc(C)c1NC(=O)CCOc1ccccc1` is 3.79%; for `Cc1ccccc1CSc1nccn1-c1ccccc1` it is -8.94%; for `Cc1c(C(=O)NCCc2ccccc2)oc2ccc(S(=O)(=O)N3CCOCC3)cc12` it is -19.1%.
As to `Cc1ccc(OCC(=O)Nc2ccc(S(=O)(=O)Nc3ccccn3)cc2)cc1C`, the “hERG current change (%, negative = inhibition) at 10uM” value is 24.4%.
The figure for `COc1ccc(/C=C/C(=O)OCC(=O)c2ccc3c(c2)NC(=O)CO3)c(OC)c1` is 1.6%; for `CN1CCN(c2ccc(S(C)(=O)=O)cc2[N+](=O)[O-])CC1` it is -2.78%.
The figure for `O=C(CCn1c(=O)oc2ccccc21)N1CCN(c2ccc(F)cc2)CC1` is -58%; for `COc1ccc([C@H]2CC(=O)C=C(c3cccc(C#N)c3)C2)cc1` it is -72.3%; for `COc1ccccc1NC(=O)CN1CCN(CC(=O)Nc2ccccc2Cl)CC1` it is 2.56%.
The figure for `Cn1c(SCC(=O)Nc2ccc3nc(SCC(=O)NC4CC4)sc3c2)nnc1-c1ccccc1` is -5.5%; for `CCOC(=O)C1CCN(C(=O)c2cc(OCC)c(OCC)c(OCC)c2)CC1` it is -3.3%; for `S=c1[nH]nc(-c2ccc(Cl)cc2)n1-c1cccnc1` it is 23.5%.
Consider `O=C(/C(=C/c1ccccc1Cl)c1ccccc1)N1CCOCC1`, for which the “hERG current change (%, negative = inhibition) at 10uM” value is given as -3.84%.
For the compound `COc1ccc(CNC(=O)C2=CC(c3ccc(OC)cc3)=NS(=O)(=O)N2C)cc1`, the “hERG current change (%, negative = inhibition) at 10uM” value is -54.5%.
The figure for `CCCCN(C(=O)CCC(=O)Nc1cc(C)on1)C(C(=O)NC(C)(C)CC)c1cccc(OC)c1OC` (stereo not shown) is 1.4%.
The figure for `CC(C)N(Cc1nc(-c2ccc(Cl)cc2)no1)C(=O)CCC1CCCC1` is -7.81%; for `COc1ccc(N(CC(=O)NCc2ccc3c(c2)OCO3)S(C)(=O)=O)cc1OC` it is 1.12%; for `COc1ccc(CC2(CO)CCN(Cc3cccc(OC)c3OC)CC2)cc1` it is -60.5%.
In the case of `COc1cccc(C(=O)N2CCN(C(=O)Cc3ccccc3)CC2)c1.O=C(O)C(=O)O`, the “hERG current change (%, negative = inhibition) at 10uM” value is given as -0.00122%.
The figure for `CCCCCNC(=O)C1c2ccccc2Oc2ccccc21` is 2.44%; for `COc1ccc(NS(=O)(=O)c2cccc3nsnc23)cc1Cl` it is 11.2%; for `Cc1cc(NS(C)(=O)=O)c(=O)n(Cc2c(F)cccc2Cl)c1` it is 8.86%.
The figure for `Cl.O=C1CSC(c2cccc([N+](=O)[O-])c2)N1CCN1CCCCC1` (stereo not shown) is -21.4%; for `COc1ccc(C2CC(c3ccc(OC)c(OC)c3)=NN2C(=O)c2ccccc2)cc1` (stereo not shown) it is 9.33%; for `CCN(CC)S(=O)(=O)c1cccc(N=Nc2sc(N)nc2C)c1` it is -12.8%.
For the compound `Cc1cccc(C)c1NC(=O)NCCCN1CCN(c2ccccc2)CC1`, the “hERG current change (%, negative = inhibition) at 10uM” value is -41.1%.
The figure for `COc1ccccc1NC(=O)Cn1c(=O)oc2cc(S(=O)(=O)N3CCCC3)ccc21` is 16.6%.
The figure for `COc1cccc2c(Cl)c(CCCl)c(C)nc12` is 10.2%; for `Cc1ccc(NC(=O)C2=COCCO2)cc1S(=O)(=O)N1CCOCC1` it is -0.0399%; for `CN(C)S(=O)(=O)c1ccc(C(=O)OCc2ccc(C#N)cc2)cc1` it is -11.1%.
The figure for `O=C(/C=C/c1ccc(Cl)cc1)NC1CCS(=O)(=O)C1` (stereo not shown) is -58.7%; for `O=C(NC1CCCCC1)C(c1ccc(F)cc1)N(CCN1CCOCC1)C(=O)c1ccc(-c2ccccc2)[nH]1` (stereo not shown) it is 24.4%; for `CCN1CCN(CCCOc2ccccc2-c2ccccc2)CC1.O=C(O)C(=O)O` it is -66.6%.
Regarding `CN1CCc2c(sc3nc(NN)n(-c4ccc(Cl)cc4)c(=O)c23)C1`, the “hERG current change (%, negative = inhibition) at 10uM” value amounted to 14.6%.
The figure for `CC(=O)N(C)C1=C(O)c2ccccc2C(=O)C1=O` is 22.3%.
The figure for `CCC(=O)NC(c1cc(Cl)c2ccccc2c1O)C1CC1` (stereo not shown) is 14.5%.
`CCOC(=O)N1CCN(CC(=O)Nc2c(C(=O)OC)[nH]c3ccccc23)CC1`: the “hERG current change (%, negative = inhibition) at 10uM” value is listed as -10.2%.
The figure for `Cc1cccc2sc(N(CCCN(C)C)C(=O)c3ccco3)nc12.Cl` is -74.9%; for `COc1cc2c(cc1OC)C(C(=O)N1CCOCC1)C(c1cccs1)N(C)C2=O` (stereo not shown) it is 4.09%.
On to `CCN(C(=O)CN1CCN(c2cccc(C(F)(F)F)c2)CC1)c1c(N)n(Cc2ccccc2)c(=O)[nH]c1=O`, for which the “hERG current change (%, negative = inhibition) at 10uM” value is -20.3%.
Turning to `COc1ccc(S(=O)(=O)CCC(=O)N2CCN(c3ccc(F)cc3)CC2)cc1`, the “hERG current change (%, negative = inhibition) at 10uM” value is -59.7%.
Regarding `COC(=O)CCC(=O)NC1CC(C)(C)Cc2c1cnn2-c1ccc(F)cc1` (stereo not shown), the “hERG current change (%, negative = inhibition) at 10uM” value is on record as 4.42%.
Consider `CCCN1CCN(C(=O)c2nn(-c3ccc(OC)cc3)c(=O)c3c2c2ccccc2n3C)CC1`, for which the “hERG current change (%, negative = inhibition) at 10uM” value was -3.71%.
The figure for `CCOC(=O)c1cnc2ccc(C)cc2c1Sc1ccccc1C(=O)OC` is -2.26%; for `N#Cc1ccc(NCC(=O)N2CCN(S(=O)(=O)c3ccccc3)CC2)cc1` it is -70.2%; for `Cc1ccc(N2CC(C(=O)N3CCC4(CC3)CC(=O)c3ccccc3O4)CC2=O)cc1` (stereo not shown) it is -71.6%.
Consider `COc1ccccc1C(=O)n1nc(-c2ccccc2)nc1N`, for which the “hERG current change (%, negative = inhibition) at 10uM” value stood at 0.335%.
As for `COc1cccc(C(=O)NCC2CCCN(C(=O)c3ccc(C=O)cc3)C2)c1OC` (stereo not shown), the “hERG current change (%, negative = inhibition) at 10uM” value was 0.357%.
The figure for `CC(C)CN(CCCNC(=O)CN1C(=O)COc2ccc(S(=O)(=O)N3CCOCC3)cc21)CC(C)C` is 6.18%.
The figure for `CCN1CCN(Cc2ccc(OC)c(OCc3ccccc3)c2)CC1` is -41.9%; for `O=C(Nc1cc(C(=O)N2CCCC2)ccc1N1CCCC1)C1CC1` it is -12.9%; for `O=C(/C(Cl)=C/Nc1ccc(Br)cn1)C(F)(F)F` it is 12.7%.
The figure for `O=S(=O)(Nc1ccccn1)c1ccc(-n2cccn2)cc1` is 21.3%; for `C/C(CC(=O)Nc1ccccc1[N+](=O)[O-])=N\NC(=O)COc1ccccc1C` it is -5.65%.
For `O=C(NCCc1ccccc1)c1c(O)c2cccc3c2n(c1=O)CC3`, the “hERG current change (%, negative = inhibition) at 10uM” value is given as 1.79%.
The figure for `CCN1CCN(c2ccc(S(=O)(=O)N3CCCCC3)cc2NC(=O)c2cccc(C(F)(F)F)c2)CC1` is -46.7%; for `O=C(c1cccc(S(=O)(=O)N2CCCCCC2)c1)N1CCN(c2ccccc2)CC1` it is -68.8%; for `CCN1CCN(c2nnc(-c3ccc(C)cc3)c3ccccc23)CC1` it is -66.5%.
With `COc1ccc(S(=O)(=O)N2CCOCC2)cc1N(C)S(=O)(=O)c1ccc(C)cc1`, the “hERG current change (%, negative = inhibition) at 10uM” value came out at 0.666%.
The figure for `CCOC(=O)C1C(=O)Nc2nc(C)nn2C1c1ccccc1` (stereo not shown) is 14.4%; for `O=C1CC(Sc2nnc(-c3ccccc3)o2)C(=O)N1c1ccccc1` (stereo not shown) it is 3.12%; for `COc1ccccc1N1CCN(Cc2ccccc2Cl)CC1` it is -23.5%.
Take `COc1ccc(-n2c(CNCCc3ccc(C)cc3)nc3ccccc3c2=O)cc1`: the “hERG current change (%, negative = inhibition) at 10uM” value came to -32.8%.
The figure for `Cc1cccc(OCC(=O)N2CCN(c3nnc(-c4ccccc4)c4ccccc34)CC2)c1` is -69.7%; for `Cc1ccc(CNC(=O)C2CCN(c3nn4c(=O)cc(C)nc4s3)CC2)cc1` it is -41.9%; for `O=C(c1cc(-c2ccc(F)cc2)nc2ccccc12)N1CCN(C2CCS(=O)(=O)C2)CC1` (stereo not shown) it is -69%.
`O=C(CSc1nnc(-c2ccccc2O)n1Cc1ccccc1)NNC(=O)c1ccccc1O`: the “hERG current change (%, negative = inhibition) at 10uM” value is recorded as 0.52%.
`O=C(NCc1ccc(OC(F)(F)F)cc1)C1CC2Cn3c(nc4ccccc43)C2N1Cc1ccccc1` (stereo not shown): the “hERG current change (%, negative = inhibition) at 10uM” value is given as -62.1%.
The figure for `Cc1ccnc(SCc2cc(=O)c(OC(=O)c3ccco3)co2)n1` is 4.97%; for `COc1ccc(OCC(=O)Nc2ccccc2OC(F)F)cc1` it is -22.2%; for `COc1ccc(S(=O)(=O)NCc2ccc(C(=O)NCc3cccnc3)cc2)cc1` it is -1.21%.
The figure for `Cc1cccn2c(CN(C)CC3CCCCO3)c(C(=O)N3CCCCC3)nc12` (stereo not shown) is 20.9%; for `COc1ccccc1CN=c1c([N+](=O)[O-])nn(-c2ccc3c(c2)OCCO3)n1O` it is -7.21%; for `CCN(CC)CCN(Cc1cc2cc3c(cc2[nH]c1=O)OCCO3)C(=S)NCC(C)C` it is -4.96%.
The figure for `O=C(NCCOc1ccc(Cl)cc1)c1ccc2c(c1)OCCO2` is -7.8%; for `COC(C(=O)Nc1ccc(S(=O)(=O)Nc2c(C)cccc2C)cc1)c1ccccc1` (stereo not shown) it is -74.6%; for `O=C(O)c1cc(=O)c2ccccc2[nH]1` it is 8.86%.
With `CCCC(=O)N(Cc1cc(=O)[nH]c2ccccc12)c1ccc(C)cc1`, the “hERG current change (%, negative = inhibition) at 10uM” value was -3.22%.
The figure for `COc1ccccc1N1CCN(C(=O)Cn2c(=O)[nH]c3ccsc3c2=O)CC1` is -1.18%; for `CCn1nc(C(=O)NNC(=O)COc2ccccc2C)c2ccccc2c1=O` it is -16%.
The figure for `COc1ccc(OC)c(NC(=O)CSc2nnc(C)n2Cc2ccccc2)c1` is -23.5%; for `Cc1ccc(C)c2[nH]c(=O)c(CCNC(=O)C(C)(C)C)cc12` it is 8.5%.
